Each structure is given as a SMILES string. Records with an inconclusive call do not appear. Where a call stands in place of a potency, no number is given. Activity calls are given as the source filed them. Calls follow the shape of the full dose curve.
Potency is read from the fitted curve at half-maximal effect.

D(2) dopamine receptor (Homo sapiens), sequence (P14416 whole entry, looked up): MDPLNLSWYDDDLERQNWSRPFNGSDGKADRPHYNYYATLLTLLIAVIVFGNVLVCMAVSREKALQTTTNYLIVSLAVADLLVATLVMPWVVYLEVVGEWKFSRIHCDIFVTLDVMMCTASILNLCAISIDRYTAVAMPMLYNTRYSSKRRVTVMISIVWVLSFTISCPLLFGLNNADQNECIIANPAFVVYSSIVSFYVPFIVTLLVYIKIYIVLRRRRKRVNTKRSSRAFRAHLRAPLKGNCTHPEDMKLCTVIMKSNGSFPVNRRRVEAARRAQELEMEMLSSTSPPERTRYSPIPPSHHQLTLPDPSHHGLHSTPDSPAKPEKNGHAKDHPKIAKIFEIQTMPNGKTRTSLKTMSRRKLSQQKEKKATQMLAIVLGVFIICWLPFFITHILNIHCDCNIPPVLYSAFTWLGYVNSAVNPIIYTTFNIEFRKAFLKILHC

For this assay, the target named is D(2) dopamine receptor (Homo sapiens) (UniProt P14416). In words: Dopamine D2 receptor (DRD2) small molecule agonists, cell-based qHTS assay (AID 1963594). Also: nearly all actives have a fitted effect of over 35% in size. The settings on record: HEK293-DRD2 cAMP HTRF, agonist mode, 30 min; series mostly up to 92.4 µM. The source says:
National Center for Advancing Translational Sciences [NCATS]
Division of Preclinical Innovation [DPI]
U.S. Environmental Protection Agency [EPA]
National Institutes of Environmental Health Sciences [NIEHS]
National Toxicology Program [NTP]
U.S. Food and Drug Administration [FDA]
DRD2 is the D2 subtype of the dopamine receptor, which is coupled to Gi subtype of G protein-coupled receptor. This G protein-coupled receptor inhibits adenylyl cyclase activity. The DRD2-HEK293 cell line stably expressing D2 dopamine receptor can be used for screening agonists and antagonists of interactions between D2 and its ligands. The Hek293-DRD2 cAMP assay is based on HTRF technology. It measures changes of cAMP accumulation in response to Gi coupled GPCR activation or inhibition.
Tox21 Assay Protocol Summary:
DRD2-Hek293 cells were dispensed at 600 cells/3uL/well in 1536-well white plates using a Multidrop Dispenser. After the assay plates were incubated at a 37 C/5% CO2 incubator for 24 h, 1 uL of Ro20-1724 at final concentration of 0.1 mM was transferred to the assay plate by a Flying Reagent Dispenser. Following Ro20-1724 addition, 23 nL of compound dissolved in DMSO, positive controls or DMSO only was added to the assay plates via Wako pintool station. The assay plates were incubated at room temperature for 10 min. Next, 1 uL of NKH477 at 200nM was added into the plates. After the assay plates were incubated at room temperature for an additional 30 min, 2.5 ul/well of cAMP-d2 and 2.5 ul/well of anti-cAMP-cryptate were added respectively into the assay plates using a Flying Reagent Dispenser. The plates were incubated at room temperature for 1 h. The fluorescence intensity in the plates was measured at 340 nm excitation and 665 & 620 nm emission by an Envision plate reader.
Regarding `CCCCC(CC)CCC(CC(C)C)OS(=O)(=O)O` (stereo not given), the Potency entry was “inactive”.

Take `CS(C)(=O)=O`: the Potency result is “inactive”.

On to `CCCCCCCCCCCCI`, for which the Potency is 54.7 µM (active).

In the case of `C=C1C[C@H]2[C@@H]3C=C(C)C4=CC(=O)CC[C@]4(C)[C@H]3CC[C@]2(C)[C@@]1(OC(C)=O)C(C)=O`, the Potency result is “inactive”.

Turning to `Nc1cc([N+](=O)[O-])ccc1Cl`, the Potency result is “inactive”.

Take `Fc1c(F)c(F)c(Br)c(F)c1F`: the Potency entry was “inactive”.

With `Cc1ccccc1S(N)(=O)=O`, the Potency result is “inactive”.

Turning to `COC(=O)c1ccc([N+](=O)[O-])cc1`, the Potency entry was “inactive”.

Take `CC(=O)N[C@@H](CC(C)C)C(=O)O`: the Potency result was “inactive”.

Consider `O=[N+]([O-])c1ccc(CCO)cc1`, for which the Potency result was “inactive”.

`CC(C)COC(=O)c1ccc(N)cc1`: the Potency entry was “inactive”.

On to `O=C1CCCCCCCCCCCCCCCO1`, for which the Potency result is “inactive”.

With `C=C(C)C(=O)NCCC[N+](C)(C)C`, the Potency result was “inactive”.

For `CC(C)CCCO`, the Potency result is “inactive”.

For the compound `CC(O)CCCCn1c(=O)c2c(ncn2C)n(C)c1=O` (stereo not given), the Potency result was “inactive”.

As to `C/C(=N\O)[C@@H](C)NCC(C)(C)CN[C@H](C)/C(C)=N/O`, the Potency entry was “inactive”.

Regarding `CC(C)[C@H]1CC[C@@H](C)CC1=O`, the Potency entry is “inactive”.

Take `COc1cc(C(=O)NCc2ccc(OCCN(C)C)cc2)cc(OC)c1OC`: the Potency result is “inactive”.

`C=C(C)C(=O)OCCCCCCOC(=O)C(=C)C`: the Potency result was “inactive”.

`CCCCC(CC)COCC1CO1` (stereo not given): the Potency entry was “inactive”.

As to `CC(C)(CCC(=O)O)C(=O)O`, the Potency result is “inactive”.

For the compound `ON(Cc1ccccc1)Cc1ccccc1`, the Potency result was “inactive”.

Consider `COc1ccc(C(=O)c2cccc(O)c2)c(OC)c1`, for which the Potency entry is “inactive”.

Regarding `COc1ccc2cccc(CCNC(C)=O)c2c1`, the Potency entry was “inactive”.

As for `CC(C)C(=O)OCCOc1ccccc1`, the Potency entry was “inactive”.

Consider `CC(C)=CCC/C(C)=C/C#N`, for which the Potency entry was “inactive”.

As to `S=C(NC1CCCCC1)NC1CCCCC1`, the Potency entry was “inactive”.

On to `O=Cc1cccc([N+](=O)[O-])c1`, for which the Potency entry is “inactive”.

Regarding `COC(=O)c1ccc(C(=O)OC)cc1`, the Potency result is “inactive”.

Take `CN(C1CCCCC1)S(=O)(=O)c1ccccc1N`: the Potency entry is “inactive”.

For the compound `O=C(O)CNC(=O)c1ccccc1I`, the Potency result was “inactive”.

Consider `CCC(=O)OCc1ccc(OC)cc1`, for which the Potency entry is “inactive”.

Take `CCCCCCCCCCC`: the Potency result is “inactive”.

As for `Cc1cc(N)no1`, the Potency result was “inactive”.

With `Cc1cccc(C)c1NC(=O)CN1CCCCCC1`, the Potency entry is “inactive”.

`CCc1occc(=O)c1O`: the Potency entry is “inactive”.

As for `c1ccc2cnccc2c1`, the Potency entry was “inactive”.

As for `CC(=O)O[C@H](CC(=O)[O-])C[N+](C)(C)C`, the Potency entry was “inactive”.

Take `Cc1cn([C@H]2C[C@H](F)[C@@H](CO)O2)c(=O)[nH]c1=O`: the Potency entry is “inactive”.

On to `CCCCCC(=O)CC`, for which the Potency result was “inactive”.

For the origin of these results see PubChem BioAssay (Tox21).
